Hits are enriched below; roughly 3.8% of the tested compounds scored in any of these assays.
KCNH2 3.1 inh: inhibitors of human KCNH2 3.1 potassium channel isoform; U2OS KCNH2 3.1, thallium flux FluxOr; hits give low values; AID 720553; actives 0.95% (n = 340,000); activity change, % (tested at about 1.8 µM);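 active = maximum activity change below -70%; inconclusive = maximum activity change from -70% to -50%; inactive = maximum activity change above -50%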;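 also: thallium influx rate constant from kinetic fluorescence after stimulation buffer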
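FluxOr-based Tl+ influx in U2OS cells transduced with KCNH2 3.1 virus; rate constants normalized to DMSO controls.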
PLK1 PBD inh: blocks phosphopeptide binding to human PLK1 polo-box domain; P53350; Plk1 PBD binding of FITC phosphopeptide, fluorescence polarization; Potency, µM, actives largely listed as inhibitors; actives 2.8% (n = 360,000); AID 720504; also: series mostly up to about 57 µM; nearly all actives have a fitted effect of over 65% in size
hERG WT inh: KCNH2 (human, wildtype) channel inhibition; actives 0.37% (n = 340,000); activity change, % at 1.84 µM; U2OS, BacMam KCNH2, thallium flux FluxOr; hits give low values;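 active = maximum activity change below -70%; inconclusive = maximum activity change between -70% and -50%; inactive = maximum activity change above -50%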
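U2OS cells transduced with wild-type KCNH2 virus are loaded with FluxOr dye for 45 min, and thallium flux is measured in kinetic reads before and after stimulation buffer. Rate constants are normalized to DMSO controls.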
CBFb RUNX1 block: CBF-beta/RUNX1 interaction disruption. Q01196+Q13951. AlphaScreen CBFb-His/RUNX1-biotin binding, biochemical. Potency, µM (titrated, usually from 59.8 µM), actives largely listed as inhibitors. 230,000 tested, under 10 active. AID 1477
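Read-out: AlphaScreen. Format: His-CBF-beta with biotinylated RUNX1 (30 nM each) preincubated 20 min, compound 15 min, Ni-chelate plus streptavidin beads 90 min; room temperature throughout.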
VDR inhibitor: inhibitors of human vitamin D receptor; VDR-SRC2-3 peptide fluorescence polarization, 2 h; actives 0.93% (n = 400,000); AID 504847; P11473; Potency, µM, hits mostly inhibitors
Target sequence (P11473 whole entry, looked up): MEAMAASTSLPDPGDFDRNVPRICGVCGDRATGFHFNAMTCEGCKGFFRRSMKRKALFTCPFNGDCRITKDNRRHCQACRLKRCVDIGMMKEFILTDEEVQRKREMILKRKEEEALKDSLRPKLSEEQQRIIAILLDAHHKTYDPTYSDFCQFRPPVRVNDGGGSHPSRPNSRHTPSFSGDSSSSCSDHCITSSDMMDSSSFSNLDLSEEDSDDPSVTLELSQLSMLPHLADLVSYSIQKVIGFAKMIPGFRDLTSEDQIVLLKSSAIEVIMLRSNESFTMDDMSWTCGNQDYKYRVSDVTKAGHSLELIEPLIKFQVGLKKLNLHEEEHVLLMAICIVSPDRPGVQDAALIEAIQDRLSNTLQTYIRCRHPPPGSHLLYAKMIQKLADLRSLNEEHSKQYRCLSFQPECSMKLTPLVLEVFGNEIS
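Fluorescence polarization assay measuring small-molecule disruption of VDR binding to the coregulator peptide SRC2-3. Compounds were pin-transferred (23 nl) into the reagent mix and incubated 2 h at room temperature before reading.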
MBNL1-CUG inh: MBNL1-poly(CUG) RNA binding inhibition; Potency, µM (highest dose often 57.5 µM), hits mostly inhibitors; TR-FRET MBNL1-His/biotin-(CUG)12 binding, 665/545 ratio; actives 0.036% (n = 280,000); active = well fitted inhibition curve with a large enough effect in the signal ratio, with a control signal flat, not every such curve was filed as active; inconclusive = small, poorly fitted or top-dose-only effect, or effect the other way, or a change in a side signal; inactive = no such curve, though single readings can be large or run the other way; the % refers to the signal ratio
Target sequence (Q9NR56 whole entry, looked up): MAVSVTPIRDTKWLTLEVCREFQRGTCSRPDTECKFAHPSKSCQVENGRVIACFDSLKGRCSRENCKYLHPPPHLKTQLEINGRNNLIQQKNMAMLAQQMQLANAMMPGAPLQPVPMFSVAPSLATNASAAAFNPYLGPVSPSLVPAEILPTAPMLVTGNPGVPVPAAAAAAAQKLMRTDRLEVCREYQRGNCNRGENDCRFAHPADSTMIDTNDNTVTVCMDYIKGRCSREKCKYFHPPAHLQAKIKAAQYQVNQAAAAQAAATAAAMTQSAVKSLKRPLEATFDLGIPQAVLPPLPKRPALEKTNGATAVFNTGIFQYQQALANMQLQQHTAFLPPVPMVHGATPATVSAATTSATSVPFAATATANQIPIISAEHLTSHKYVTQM
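His-tagged MBNL1 binding to biotinylated (CUG)12 RNA was measured by TR-FRET using terbium anti-His antibody (0.055 ng/ul final) and streptavidin-XL665 (5 nM final). Compounds were titrated 92 nM to 58 uM; 60 min at room temperature.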
Numbers stand for hits; 0 = inactive; ? = inconclusive; - = not tested or not shown; ! = not confirmed by another sample. Unless noted, calls follow the shape of the dose curve; as a rule, active = well fitted curve in the direction sought with a large enough effect; inconclusive = small, poorly fitted or top-dose-only effect, or another doubt; inactive = no such curve, though single readings can be large; an effect the other way counts as inactive or inconclusive.

SMILES | KCNH2 3.1 inh | PLK1 PBD inh | hERG WT inh | CBFb RUNX1 block | VDR inhibitor | MBNL1-CUG inh
Cc1cccc(N2C(=O)NC(=O)/C(=C/c3ccc(N4CCOCC4)cc3)C2=O)c1 | 0 | 11.9µM | 0 | 0 | 0 | 0
Cc1ccccc1C(=O)NNC(=S)NC(=O)COc1ccccc1 | 0 | 29.9µM | 0 | 0 | ? | 0
CCOC(=O)[C@]12Cc3cc(OC)ccc3[C@H]1N(Cc1ccccc1)C(=O)c1ccccc12 | 0 | 0 | 0 | - | 0 | -
O=C(Nc1ccccc1)c1c(O)[nH]c(=O)[nH]c1=O | 0 | 0 | 0 | - | 0 | -
Brc1cccc(-c2ccccc2)c1 | - | - | - | 0 | - | -
CCOC(=O)[C@]12Cc3c(cc(OC)c(OC)c3OC)[C@H]1N(C(C)C)C(=O)c1ccccc12 | - | 13µM | - | - | - | -
CCC(=O)CCCCC[C@@H]1NC(=O)[C@H]2CCCCN2C(=O)[C@H]([C@@H](C)CC)NC(=O)[C@H](Cc2cn(OC)c3ccccc23)NC1=O | - | - | - | 0 | ? | -
COc1ccc(/C=C2/C(=O)NC(=O)N(c3ccccc3)C2=O)cc1CN1C(=O)c2ccccc2C1=O | 0 | 6µM | 0 | 0 | 79µM | 0
CCCCC/C=C\C/C=C\C/C=C\C/C=C\CCCC(=O)NCc1ccc(O)c(OC)c1 | - | - | - | 0 | 44.7µM | -
CCC1OC2(C)C(O)C(/C=C/C=C/C=C/c3oc(=O)cc(OC)c3C)OC1(C)C2OC(C)=O (stereo unspecified) | - | - | - | 0 | 0 | -
Nc1ncnc2c1ccn2[C@@H]1O[C@H](CO)[C@@H](O)[C@H]1O | 0 | 0 | 0 | 0 | 0 | -
ClCBr | - | - | - | 0 | - | -
Cc1c(C)c2ccc(OCC(=O)N3CCN(Cc4ccccc4)CC3)cc2oc1=O | 0 | 0 | 0 | - | 0 | -
Cc1cc(C(C#N)c2ccc(Cl)cc2)c(Cl)cc1NC(=O)c1cc(I)cc(I)c1O (stereo unspecified) | 0 | ? | 0 | - | ? | -
COc1ccccc1N1C(=O)NC(=O)/C(=C\c2cnn(-c3ccccc3)c2)C1=O | 0 | 3.4µM | 0 | 0 | ? | 0
Cc1ccc(Cn2nnnc2CN2CCC(n3nnc4cc(C(F)(F)F)ccc43)CC2)cc1 | -93 | 0 | ? | 0 | 0 | 0
FC(Cl)(Cl)Cl | - | - | - | 0 | - | -
O=C(Nc1nn[nH]n1)c1cccc([N+](=O)[O-])c1 | 0 | 0 | 0 | 0 | 0 | ?
CCS(=O)(=O)Nc1ccc(C2=NN(C(=O)c3ccco3)C(c3ccc(Cl)o3)C2)cc1 (stereo unspecified) | 0 | 0 | 0 | - | ? | -
Cn1cc(C=C(C#N)C#N)c2ccccc21 | 0 | 0 | 0 | 0 | 0 | 0
Cc1cccc(N2C(=O)NC(=O)/C(=C\c3ccc(N4CCOCC4)cc3)C2=O)c1 | 0 | 9.47µM | 0 | 0 | 0 | 0
CCOC(=O)[C@]12Cc3cc(C)ccc3[C@H]1N(C1CCCCC1)C(=O)c1cc(OC)ccc12 | - | 2.4µM | - | - | - | -
CN1Cc2ccccc2[C@@H]2c3cccc4[nH]cc(c34)C[C@H]21 | - | - | - | ? | 14.1µM | -
O=C(c1ccc(Cl)cc1)C1CCCN(Cc2cccc3cccnc23)C1 (stereo unspecified) | -99 | 0 | -71 | 0 | 0 | 0
N[C@H](CP(=O)(O)O)C(=O)O | - | - | - | 0 | - | -
SMILES | KCNH2 3.1 inh | PLK1 PBD inh | hERG WT inh | CBFb RUNX1 block | VDR inhibitor | MBNL1-CUG inh
Cc1ccnc(-n2c(C)cc(C=C3C(=O)N(C)C(=S)N(C)C3=O)c2C)c1 | 0 | 1.2µM | 0 | 0 | ? | 0
CC(C)CS(=O)(=O)C1=NN2C(=N)/C(=C\c3ccc(OC(=O)c4ccco4)cc3)C(=O)N=C2S1 | 0 | 21µM | 0 | - | ? | 0
CC(=O)N1C[C@H](O)C[C@H]1C(=O)O | 0 | ? | 0 | - | 0 | -
CN(C)C(=O)Cl | - | - | - | 0 | - | -
Cc1cccc(-n2c(O)c(C=NCCN3CCCCC3)c(=O)[nH]c2=O)c1 | 0 | 0 | 0 | 0 | 0 | 0
C/C=C(/C)C(=O)O[C@H]1C(C)=C2C([C@@H]1OC(=O)CCCCCCC)[C@@](C)(OC(C)=O)C[C@@H](OC(=O)CCC)[C@@]1(O)[C@H]2OC(=O)[C@@]1(C)O (stereo partly specified) | - | - | - | 0 | - | -
C=C1[C@@H](O)C2C=CC[C@H](C)C(=O)[C@@](C)(O)C=C[C@@H](OC(C)=O)[C@@]23C(=O)N[C@H](Cc2ccccc2)[C@@H]3[C@@H]1C (stereo partly specified) | - | - | - | 0 | 0 | -
C=CCN1C(=O)NC(=O)/C(=C/c2cnc(SC)nc2)C1=O | 0 | 10.6µM | 0 | 0 | 28.2µM | 0
CCOC(=O)[C@]12Cc3ccccc3[C@H]1N(C)C(=O)c1cc(OC)ccc12 | - | 13µM | - | - | - | -
CC(C)OC(=O)C(O)(c1ccc(Cl)cc1)c1ccc(Cl)cc1 | - | - | - | ? | 0 | -
CC(=O)C[C@@H](c1ccccc1)c1c(O)c2ccccc2oc1=O | - | - | - | 0 | 0 | -
Cc1c(C=C2C(=O)N(C)C(=O)N(C)C2=O)c(=O)n(-c2ccccc2)n1C | 0 | ? | 0 | 0 | 0 | 0
CN1CCN(Cc2cc(C(C)(C)C)c(O)c(C(C)(C)C)c2)CC1 | 0 | 24µM | 0 | 0 | 0 | 0
CCN(CC)c1ccc(/C=C/[N+](=O)[O-])cc1 | ? | 0 | 0 | 0 | 18µM | 0
O=C(Cc1ccccc1)N1CCN(Cc2cccc(Br)c2)CC1 | 0 | 26.7µM | 0 | 0 | 0 | 0
COP(=S)(OC)Oc1ccc([N+](=O)[O-])c(C)c1 | - | - | - | 0 | 22µM | -
N#CC(Cl)(Cl)Cl | - | - | - | 0 | - | -
COc1cccc(CNCCc2c[nH]c3ccccc23)c1 | 0 | 0 | 0 | - | 0 | 0
CCn1cc(C=C2C(=O)NC(=O)NC2=O)c2ccccc21 | 0 | 0 | 0 | - | 0 | 0
[O-][Br+2]([O-])O | - | - | - | 0 | - | -
Cn1ccnc1P(=S)(c1nccn1C)N1CCOCC1 | 0 | 27µM | 0 | 0 | ? | 0
CCCCCn1c(SCCCC)nc2c1c(=O)[nH]c(=O)n2C | 0 | 26.7µM | 0 | 0 | ? | 0
CCCCCCCCC(=O)NCc1ccc(O)c(OC)c1 | 0 | 0 | 0 | 0 | 0 | -
Cn1ccnc1P(=S)(c1nccn1C)c1nccn1C | 0 | 0 | 0 | 0 | 0 | 0
CCOC(=O)c1c(NC(NC(=O)CF)C(Cl)(Cl)Cl)sc2c1CCCC2 (stereo unspecified) | 0 | 12µM | 0 | 0 | 45µM | 0
SMILES | KCNH2 3.1 inh | PLK1 PBD inh | hERG WT inh | CBFb RUNX1 block | VDR inhibitor | MBNL1-CUG inh
COC(=O)C(O)(c1ccc(NC(=S)NC(=O)c2ccc(Cl)cc2Cl)c(C)c1)C(F)(F)F (stereo unspecified) | 0 | 21.2µM | 0 | 0 | ? | 0
C=CCCC#N | - | - | - | 0 | - | -
O=C(O)c1cccc(Cl)c1 | - | - | - | 0 | - | -
CCOC(=O)[C@]12Cc3ccccc3[C@H]1N(Cc1ccccc1)C(=O)c1ccccc12 | 0 | 0 | 0 | - | 0 | -
CCOC(=O)[C@]12Cc3c(cc(OC)c(OC)c3OC)[C@H]1N(C)C(=O)c1cc(OC)ccc12 | - | 13µM | - | - | - | -
OC[P+](CO)(CO)CO | - | - | - | 0 | - | -
COc1ccc(-n2c(-c3ccccc3[N+](=O)[O-])nc3ccccc3c2=O)cc1 | 0 | 21.2µM | 0 | - | ? | 0

Source: PubChem (National Center for Advancing Translational Sciences (NCATS))
